# The whole screen tested about 400,000 compounds, of which about 2,100 (0.53%) were called active. Another 14% or so got no clear call; they are omitted. This is one part of a sample in which actives are shown more often than they occur. No rule for the calls is given here.
# Target: Ataxin-2 (Homo sapiens) (UniProt Q99700)
# Assay: qHTS for Inhibitors of ATXN expression.
# Format: functional
# Chain of Ataxin-2 (Homo sapiens) (Q99700 whole entry): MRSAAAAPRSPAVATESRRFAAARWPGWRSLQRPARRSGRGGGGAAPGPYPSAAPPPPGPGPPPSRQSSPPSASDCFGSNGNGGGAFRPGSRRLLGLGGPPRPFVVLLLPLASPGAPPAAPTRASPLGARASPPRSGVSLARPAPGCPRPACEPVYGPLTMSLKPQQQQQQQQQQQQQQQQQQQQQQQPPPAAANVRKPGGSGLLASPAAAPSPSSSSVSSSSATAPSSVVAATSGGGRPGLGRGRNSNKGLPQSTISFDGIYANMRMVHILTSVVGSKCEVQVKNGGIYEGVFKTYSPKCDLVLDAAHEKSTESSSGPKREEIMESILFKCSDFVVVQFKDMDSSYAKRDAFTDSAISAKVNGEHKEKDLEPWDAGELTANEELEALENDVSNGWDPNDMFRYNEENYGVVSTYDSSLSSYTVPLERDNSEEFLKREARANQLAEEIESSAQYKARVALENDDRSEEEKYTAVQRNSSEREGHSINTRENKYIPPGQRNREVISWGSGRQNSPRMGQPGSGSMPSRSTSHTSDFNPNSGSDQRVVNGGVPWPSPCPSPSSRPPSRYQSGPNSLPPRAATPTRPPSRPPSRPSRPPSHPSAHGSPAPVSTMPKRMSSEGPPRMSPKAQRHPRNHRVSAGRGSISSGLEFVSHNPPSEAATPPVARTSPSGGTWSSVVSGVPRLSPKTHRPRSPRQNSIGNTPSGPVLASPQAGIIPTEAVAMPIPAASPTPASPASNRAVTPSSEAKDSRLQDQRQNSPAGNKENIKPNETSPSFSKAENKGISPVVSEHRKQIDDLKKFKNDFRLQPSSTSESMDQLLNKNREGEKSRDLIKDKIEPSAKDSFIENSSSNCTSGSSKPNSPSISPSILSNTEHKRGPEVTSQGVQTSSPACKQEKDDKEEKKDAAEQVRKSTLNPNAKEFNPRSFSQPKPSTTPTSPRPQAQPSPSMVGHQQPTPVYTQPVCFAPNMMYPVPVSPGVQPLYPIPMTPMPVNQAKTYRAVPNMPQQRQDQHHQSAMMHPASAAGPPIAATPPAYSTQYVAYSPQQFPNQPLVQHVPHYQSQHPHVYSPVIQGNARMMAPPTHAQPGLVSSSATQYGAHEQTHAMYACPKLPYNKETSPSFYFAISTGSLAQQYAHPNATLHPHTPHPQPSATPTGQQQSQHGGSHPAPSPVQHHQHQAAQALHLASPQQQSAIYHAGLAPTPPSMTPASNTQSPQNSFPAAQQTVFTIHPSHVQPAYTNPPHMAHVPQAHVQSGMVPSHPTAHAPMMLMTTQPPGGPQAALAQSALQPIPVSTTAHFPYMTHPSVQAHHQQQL
row,SMILES,Potency
1,Cc1ccc2nc3c(cc(C(=O)NCC4CCCO4)c(=N)n3CC3CCCO3)c(=O)n2c1 (stereo unspecified),inactive
2,Cc1cccc(NC(=S)N/N=C/c2ccc([N+](=O)[O-])s2)c1,31.6 µM (active)
3,CCN(CC(=O)N(CC(C)C)c1c(N)n(CC(C)C)c(=O)[nH]c1=O)Cc1nc(O)c2ccccc2n1,inactive
4,CCN(CC)c1ccc(/C=N/NC(=O)c2cccc(S(=O)(=O)N3CCOCC3)c2)c(O)c1,inactive
5,COc1ccc(C(=O)Nc2ccccc2N2CCOCC2)cc1S(=O)(=O)N1CCOCC1,inactive
6,CCCCn1c(NC(=O)c2ccco2)c(S(=O)(=O)c2ccc(C)cc2)c2nc3ccccc3nc21,inactive
7,O=C(NCc1ccccc1Cl)C1CCN(S(=O)(=O)c2ccc(-n3cnnn3)cc2)CC1,inactive
8,Cc1cc(C)cc(NC(=O)C2CCCN(C(=O)c3cnn(-c4ccccc4)c3-n3cccc3)C2)c1 (stereo unspecified),20 µM (active)
9,O=C(Nc1nc2c(s1)CN(Cc1ccccc1)CC2)C1CCC1,inactive
10,NC(Cc1ccc(C(F)(F)F)cc1)c1csc(NC(=O)Nc2ccccc2Cc2ccccc2)n1 (stereo unspecified),35.5 µM (active)
11,Clc1cccc(CNc2ccn3nc(-c4ccc(OCCN5CCOCC5)cc4)cc3n2)c1,28.2 µM (active)
12,O=C(NN=Cc1cc([N+](=O)[O-])ccc1O)c1cccc2ccccc12,33.6 µM (active)
13,CCOc1cc(C(=O)O)ccc1OCCOc1ccccc1,inactive
14,O=C(O)c1ccc(COc2ccc3ccccc3c2/C=C2/NC(=O)N(Cc3ccc(F)cc3)C2=O)cc1,inactive
15,COCc1cc(C)nc2sc(C(=O)Nc3cccc(OC)c3)c(N)c12,inactive
16,Cc1ccccc1Nc1nc(N)nc(CN(C)Cc2ccccc2Cl)n1,inactive
17,CN(Cc1ccccc1)S(=O)(=O)c1ccc(OCC(=O)N2CCC(C(N)=O)CC2)cc1,inactive
18,CCOc1ccc(-n2c(C)cc(C(=O)CCl)c2C)cc1,29.9 µM (active)
19,Cc1nccn1CCN(C)Cc1cn(Cc2ccccc2)nc1-c1ccc2c(c1)OCO2,inactive
20,CCCN(C(=O)CCl)C1=CCCCC1,5.97 µM (active)
21,COc1ccccc1NS(=O)(=O)c1cccc(NC(=O)Nc2cccc(Cl)c2)c1,44.7 µM (active)
22,Cc1[nH]c2ccccc2c1C(O)CN1CCC2(CC1)OCCO2 (stereo unspecified),inactive
23,O=C1C=CC(=O)N1c1ccc(OC(F)F)cc1,39.8 µM (active)
24,CCCCc1c(-c2ccccc2OC)ncn1Cc1ccc(-c2ccccc2)cc1,22.4 µM (active)
25,Cc1ccc(NC(=O)CN2C(=O)S/C(=C\c3ccc(-c4cccc(C(=O)O)c4C)o3)C2=O)cc1C,inactive
26,COc1ccc([N+](=O)[O-])c(S(=O)(=O)c2ccccc2)n1,7.52 µM (active)

row,SMILES,Potency
1,CCOC(=O)c1cc2c(=O)n3ccccc3nc2n(Cc2ccco2)/c1=N\C(=O)c1ccc(C)c(C)c1,inactive
2,C=CCNC(=O)C1CC(=O)N(c2ccc(OCC(=O)N3CCCC3)cc2)C1 (stereo unspecified),inactive
3,CCc1ccc(OCC(O)CN2CCC(CN3C(=O)c4cccc5cccc(c45)C3=O)CC2)cc1 (stereo unspecified),39.8 µM (active)
4,Cc1cc(C(=O)c2ccc(Cl)cc2)c(NC(=O)CCl)s1,39.8 µM (active)
5,COc1ccc(CN2CCCC(C(=O)N3CCCCC3)C2)cc1 (stereo unspecified),inactive
6,COc1ccc(C)cc1NC(=O)c1cc2c(=O)n3ccccc3nc2n1C,inactive
7,C=CCS(=O)(=O)c1nc2ccccc2s1,35.5 µM (active)
8,CCc1nccn1C(=O)c1cnn2c(C(F)F)cc(-c3ccc(C)cc3)nc12,31.6 µM (active)
9,NNC(=O)c1cc2c(ccc3ccccc32)o1,inactive
10,COC(=O)C1=C(C)N(c2ccc(OC)cc2)C(C)=C(C(=O)OC)C1c1ccccc1,inactive
11,Fc1ccc(NC(=S)N2CCSC2c2cccs2)cc1 (stereo unspecified),inactive
12,CC(C)c1cccc(C(C)C)c1N=C(S)Nc1cccc(Cl)c1,inactive
13,NC(=O)c1nsc(C(=O)N(c2cccc(F)c2)C(C(=O)NCc2ccccc2)c2ccc(O)cc2)c1N (stereo unspecified),inactive
14,COC(=O)c1cscc1S(=O)(=O)Cc1ccccc1,inactive
15,Cc1c2c(n3c(nc4ccccc43)c1C#N)N(CCCN(C)C)CC2,inactive
16,COc1ccc(CCNC(=O)c2ccc(-c3cccc([N+](=O)[O-])c3)o2)cc1OC,inactive
17,Cc1ccc2[nH]c3ccccc3c(=O)c2c1,inactive
18,O=C(CCS(=O)(=O)c1ccccc1)N(CCCN1CCOCC1)c1nc2ccc(F)cc2s1,25.1 µM (active)
19,N#Cc1cc2c(=O)n3ccccc3nc2n(Cc2ccco2)/c1=N/C(=O)c1ccco1,inactive
20,O=C(O)c1cc(Cl)c(Cl)cc1C(=O)N(Cc1ccccc1)Cc1ccccc1,inactive
21,Clc1cccc(Cc2c(-c3ccco3)nc3ccc(Br)cn23)c1,31.6 µM (active)
22,O=[N+]([O-])c1ccc(Nc2nc(N3CCOCC3)nc(N3CCOCC3)n2)cc1,inactive
23,Cc1ccc(CSc2nc3ccccc3c(=O)n2C)cc1,inactive
24,COc1ccccc1CNc1nc(NCc2ccc(C(C)C)cc2)c2sccc2n1,31.6 µM (active)
25,CCCCN1C=C(C(=O)OC)C(c2ccccc2Cl)C(C(=O)OC)=C1,inactive

# — ChEMBL document CHEMBL1201862, “PubChem BioAssay data set” (2004)
